According to PubChem BioAssay:
The source made the active and inactive calls.

Experiments:
Albumin (Bos taurus) = Albumin (Bos taurus) (UniProt P02769); assay: bovine serum albumin binders on microarray, profiling panel, artefact control for SMM control protein annotation, biochemical, small-molecule microarray, Alexa647 label, 635/667 nm fluorescence (AID 1118); conditions: BSA-A647 binding, fluorescence 635 nm, higher = more signal;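 further: score merges 667 nm emission intensity and signal-to-noise per printed compound spot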
Chain of Albumin (Bos taurus) (P02769 whole entry, looked up): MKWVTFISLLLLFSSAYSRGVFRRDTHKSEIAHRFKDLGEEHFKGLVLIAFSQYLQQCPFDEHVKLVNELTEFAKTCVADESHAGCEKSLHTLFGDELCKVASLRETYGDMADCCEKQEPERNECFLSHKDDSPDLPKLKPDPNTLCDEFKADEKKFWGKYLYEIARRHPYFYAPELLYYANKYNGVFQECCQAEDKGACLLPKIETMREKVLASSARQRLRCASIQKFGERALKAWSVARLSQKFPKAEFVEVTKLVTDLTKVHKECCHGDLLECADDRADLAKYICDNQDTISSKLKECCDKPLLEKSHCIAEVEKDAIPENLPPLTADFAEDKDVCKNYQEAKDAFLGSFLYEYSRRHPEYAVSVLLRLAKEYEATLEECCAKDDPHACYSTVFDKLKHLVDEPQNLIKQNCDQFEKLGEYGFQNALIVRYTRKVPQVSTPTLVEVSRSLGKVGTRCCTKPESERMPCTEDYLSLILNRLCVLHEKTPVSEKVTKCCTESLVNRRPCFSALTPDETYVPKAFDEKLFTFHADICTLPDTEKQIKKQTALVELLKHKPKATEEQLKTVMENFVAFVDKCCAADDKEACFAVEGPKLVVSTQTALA

[1] = small-molecule microarray binders of probe aXIP, primary screen, biochemical, NeuroSMM set, 635/667 nm fluorescence (AID 1119); conditions: higher = more signal, called active from +8 up or from −8 down;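 further: probe is the protein aXip251-270 applied at 1 µg/mL to compound-printed slides; binding of probe to printed compounds measured as 667 nm fluorescence plus signal to noise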
[2] = small-molecule binders of probe aNOTCH3, primary screen, biochemical, small-molecule microarray, 635/667 nm fluorescence (AID 1120); conditions: higher = more signal;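 further: probe is a biotin-tagged antibody raised against NOTCH3 rather than NOTCH3 protein; score merges spot fluorescence near 667 nm with spot signal to noise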
[3] = small-molecule binders of probe aNOTCH2, primary screen, biochemical, small-molecule microarray, 635/667 nm fluorescence (AID 1121); conditions: higher = more signal;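 further: score merges feature fluorescence read at 667 nm with its signal to noise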
[4] = molecular target: Carbonic anhydrase 2 (Homo sapiens) (UniProt P00918); assay: CAII small-molecule binders, profiling panel, biochemical, small-molecule microarray, Alexa647-labelled CAII (AID 1122); conditions: CAII-A647 binding fluorescence, higher = more signal
[5] = COS7 lysate on small-molecule microarray, probe aHis, 635 nm (AID 1123); conditions: COS7 cell lysate, fluorescence, higher = more signal;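 further: z-score combines 667nm fluorescence intensity with signal-to-noise per printed compound spot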
[6] = compound binding in COS7 lysate, probe aLAP1, primary screen, cell lysate, small-molecule microarray (AID 1124); conditions: probe aLAP1, fluorescence, higher = more signal;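 further: lysate comes from COS7 cells expressing LAP1 and is applied at 0.3 µg/mL; score merges spot fluorescence near 667 nm with signal-to-noise over triplicate slides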
Sam68 (KHDRBS1) = assay: Sam68 small-molecule binders, primary screen, biochemical, small-molecule microarray, 635 nm fluorescence (AID 1125); conditions: small-molecule microarray binding, higher = more signal;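 further: score merges 667 nm channel intensity with signal to noise over triplicate slides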
[7] = tested on: Chordin-like protein 2 (CHRDL2); assay: CHRDL2 small-molecule binders, primary screen, biochemical, small-molecule microarray, 635 nm fluorescence (AID 1126); conditions: small-molecule microarray binding, fluorescence 635 nm; higher = more signal;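 further: printed compound slides probed with Chrdl2 protein at 4 µg/mL for 1 h at 4 C; score merges 667 nm emission intensity with signal to noise over three replicate slides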
[8] = molecular target: Concanavalin-A (Canavalia ensiformis) (UniProt P02866); assay: ConA small-molecule binders, primary screen, artefact control for SMM control protein annotation, biochemical, small-molecule microarray, Alexa647 label, 635 nm (AID 1127); conditions: ConA-A647 binding fluorescence, higher = more signal;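 further: z combines 667 nm emission intensity with signal-to-noise across three replicate slides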
Chain of Concanavalin-A (Canavalia ensiformis) (P02866 whole entry, looked up): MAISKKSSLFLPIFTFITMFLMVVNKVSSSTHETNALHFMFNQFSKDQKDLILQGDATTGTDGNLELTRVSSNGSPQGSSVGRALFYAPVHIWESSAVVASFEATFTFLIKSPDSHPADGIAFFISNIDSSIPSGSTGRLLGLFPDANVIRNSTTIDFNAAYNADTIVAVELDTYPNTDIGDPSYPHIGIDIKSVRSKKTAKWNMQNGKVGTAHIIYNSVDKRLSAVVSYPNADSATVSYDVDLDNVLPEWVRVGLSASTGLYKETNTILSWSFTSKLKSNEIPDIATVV

Compound	composite z-score (Albumin (Bos taurus))	composite Z-score [1]	composite z-score [2]	composite z-score [3]	composite z-score [4]	composite z-score [5]	composite z-score [6]	composite z-score (Sam68 (KHDRBS1))	composite z-score [7]	composite z-score [8]
COCC(=C=CC[C@@H](O)c1ccc(CO)o1)CCO	-0.606	0.111 (inactive)	-0.215	-0.118	0.349	-0.185	1.51	0.101	0.689	0.188
COc1ccc([Si](C)(C)[C@@H]2[C@@H](CC(=O)N3CCC[C@H]3CO)O[C@]3(C(=O)N(C)c4c(Br)cc(C)cc43)[C@H]2C)cc1	0.588	0.306 (inactive)	0.0674	-0.175	0.292	1.15	0.461	1.3	0.872	1.07
COC(=O)[C@@]1(Cc2ccc(OC)cc2)[C@H]2c3cc(C(=O)N4CCCC4)n(Cc4ccccn4)c3C[C@H]2CN1C(=O)c1ccccc1	0.939	-0.832 (inactive)	0.277	0.246	0.82	1.55	0.285	1.31	-0.761	0.906
O=C1N(CCS(=O)(=O)c2ccccc2)c2ccccc2C[C@@]12COC(c1ccc(OCCCO)cc1)=N2	-0.746	-0.279 (inactive)	0.364	0.314	0.636	2.4	0.266	1.3	0.866	1.15
COC(=O)[C@@]1(Cc2ccc(OC)cc2)[C@H]2c3cc(C(=O)N(C)C)n(Cc4c(OC)[nH]cc(C)c4=O)c3C[C@H]2CN1C(=O)c1ccccc1	0.589	0.0562 (inactive)	1.04	0.107	0.881	1.57	-0.155	-0.0964	-0.218	-0.172
COCCOC(=O)N1C(=O)[C@@]2(c3ccccc31)[C@H](C(=O)NC[C@H](O)c1ccccc1)[C@H]1C(=O)O[C@H](c3ccccc3)[C@H](c3ccccc3)N1[C@@H]2c1ccc(OCCO)cc1	0.605	-0.404 (inactive)	0.267	-0.0959	0.492	1.53	-0.0994	1.3	1.22	1.12
CCOC(=O)[C@H]1C/C=C/C[C@H](C(=O)OCC)C(=O)O[C@H]2[C@@H](OC)O[C@H](CO)[C@@H](OC(=O)Nc3ccc4c(c3)OCO4)[C@@H]2OC1=O	0.783	0.622 (inactive)	0.0927	-0.0425	0.484	1.74	0.143	0.521	-0.384	0.468
COCCOC(=O)N1C(=O)[C@@]2(c3cc(C#CC4(O)CCCCCC4)ccc31)[C@H](C(=O)N1CCCCCCC1)[C@H]1C(=O)O[C@H](c3ccccc3)[C@H](c3ccccc3)N1[C@@H]2c1ccccc1OCCO	0.155	0.176 (inactive)	0.922	0.191	0.452	2.83	0.542	1.33	1.09	0.827
COC(=O)[C@@]1(Cc2ccc(F)cc2)[C@H]2c3cc(C(=O)N(C)C)n(CCc4ccccn4)c3C[C@H]2CN1C(=O)c1ccccc1	-0.0737	0.004 (inactive)	1	0.2	0.827	2.75	0.52	1.29	-0.464	0.542
COCCOC(=O)N1C(=O)[C@@]2(c3cc(C#CCC(C(=O)OC)C(=O)OC)ccc31)[C@H](c1ccc(O)cc1)N1[C@H](c3ccccc3)[C@H](c3ccccc3)OC(=O)[C@H]1[C@@H]2C(N)=O	0.47	1.07 (inactive)	-0.0647	0.0232	0.438	1.2	0.647	1.31	0.778	0.859
O=C1O[C@@H](c2ccccc2)[C@@H](c2ccccc2)N2[C@@H](c3ccc(O)cc3)[C@]3(C(=O)Nc4ccc(C#CC5(O)CCCCCC5)cc43)[C@@H](C(=O)N3CCCCCCC3)[C@H]12	0.748	6.76 (inactive)	2.12	1.06	0.742	3.88	0.894	1.33	1.55	1.12
COCCOC(=O)N1C(=O)[C@@]2(c3ccccc31)[C@H](c1ccc(O)cc1)N1[C@H](c3ccccc3)[C@H](c3ccccc3)OC(=O)[C@H]1[C@@H]2C(=O)N1CCc2cc(OC)c(OC)cc2C1	-0.361	2.47 (inactive)	0.128	0.0712	0.136	1.76	0.288	1.32	1.44	1.13
CC(C)=CCCC(C)=CC(O)C1C=CC2C(=O)N(c3ccccc3)C(=O)C2N1Nc1ccccc1 (stereo not given)	0.977	-0.0662 (inactive)	0.461	0.251	0.646	1.52	0.78	1.27	-0.0528	1.14
COc1ccc(C#Cc2ccc3c(c2)[C@]2(C(=O)N3)[C@H](c3ccc(O)cc3)N3[C@H](c4ccccc4)[C@H](c4ccccc4)OC(=O)[C@H]3[C@@H]2C(=O)N2CCCCCCC2)cc1	0.814	5.12 (inactive)	1.84	0.939	0.504	3.27	0.998	1.31	1.23	1.14
CC1CC/C=C\[C@H]2OC34C=CCN(Cc5ccccc5)C(=O)[C@H]3N(CCCCCO)C(=O)[C@@H]4C2C(=O)O1 (stereo not given in full)	0.363	0.815 (inactive)	-0.213	-0.19	0.871	-0.351	1.4	-0.883	-0.0737	-0.811
COc1ccc([Si](C)(C)[C@H]2[C@H](CCn3cc([C@H](O)c4ccccc4)nn3)O[C@@]3(C(=O)N(Cc4cccc(N5CCC5=O)c4)c4ccccc43)[C@@H]2C)cc1	0.31	-0.0916 (inactive)	-0.219	-0.245	0.115	1.12	-0.166	0.316	0.317	0.47
COCCOC(=O)N1C(=O)[C@@]2(c3cc(C#CCNC(N)=O)ccc31)[C@H](c1ccccc1OCCO)N1[C@H](c3ccccc3)[C@H](c3ccccc3)OC(=O)[C@H]1[C@@H]2C(N)=O	-0.117	-0.479 (inactive)	-0.0345	-0.148	0.475	-0.726	0.177	1.22	0.616	1.18

Compound	composite z-score (Albumin (Bos taurus))	composite Z-score [1]	composite z-score [2]	composite z-score [3]	composite z-score [4]	composite z-score [5]	composite z-score [6]	composite z-score (Sam68 (KHDRBS1))	composite z-score [7]	composite z-score [8]
CC(C)OC(=O)CC(=O)CC(O)c1ccc(C#N)cc1 (stereo not given)	-0.181	0.0371 (inactive)	-0.0377	0.174	0.0258	0.657	0.649	0.438	-1.19	-0.6
O=c1oc(-c2ccccc2)nc2cc(Br)ccc12	-0.163	-0.12 (inactive)	-0.0647	-0.0984	-0.0912	0.704	0.107	0.0872	0.875	0.666
O=C1O[C@H](c2ccccc2)[C@H](c2ccccc2)N2[C@H]1[C@@H](C(=O)O)[C@]1(C(=O)Nc3ccc(C#CC4(O)CCCCCC4)cc31)[C@H]2c1ccc(OCCO)cc1	0.906	-0.0503 (inactive)	0.0876	-0.0727	0.672	2.58	0.78	1.29	-0.862	1.06
[N-]=[N+]=NCc1ccccc1[C@@H]1OC(c2ccc(OCCCO)cc2)=N[C@]1(Cc1ccccc1)C(=O)N1CCCCC1	0.763	-0.623 (inactive)	0.211	0.0215	0.471	1.52	-0.0921	1.32	0.581	1.14
CC(C)C(=C=CC[C@H](O)c1cccc(OCCO)c1)C[C@H](O)COCc1ccccc1	-0.0081	1.64 (inactive)	0.119	-0.0562	0.235	1.22	-0.125	0.166	-0.101	0.0514
O=c1cccc(C=Cc2ccccc2)o1	-0.828	0.0786 (inactive)	-0.178	-0.126	-0.228	-0.386	0.224	-0.0848	-1.58	-0.514
Cc1ccc([C@H]2[C@H](C(=O)O)[C@H](Sc3ccccc3)[C@@H](C(C)C)N2S(=O)(=O)c2ccc(C)cc2)cc1	0.907	0.497 (inactive)	0.249	0.0303	0.66	2.25	0.722	1.31	-0.299	1.09
CC(C)CNC(=O)[C@@]1(c2ccc([N+](=O)[O-])cc2)CC(=O)N(CC23CC4CC(CC(C4)C2)C3)[C@@H]1c1ccc(CO)cc1I	-0.0275	0.493 (inactive)	0.54	-0.0001	0.259	2.03	0.451	1.32	0.499	0.974
COCCOC(=O)N1C(=O)[C@@]2(c3cc(C#CCC(C(=O)OC)C(=O)OC)ccc31)[C@H](c1ccccc1OCCO)N1[C@H](c3ccccc3)[C@H](c3ccccc3)OC(=O)[C@H]1[C@@H]2C(N)=O	0.101	-0.167 (inactive)	0.173	-0.0357	0.503	2.03	1.5	1.25	0.237	1.07
CN1C(=O)C2C=CC(C(O)c3ccccn3)N(Nc3ccccc3)C2C1=O (stereo not given)	-0.0756	0.0956 (inactive)	0.0711	-0.14	0.727	0.446	0.456	0.656	0.288	0.37
C=C(COC)C(=O)CC[C@@H](OC(=O)c1cccnc1)c1ccc(CO)o1	0.158	0.509 (inactive)	-0.0362	-0.157	0.481	0.387	0.823	0.532	0.739	0.341
O=C1OCC=C[C@H]2OC34C=CCN(c5ccc(Cl)cc5)C(=O)[C@H]3N(CCCCCCO)C(=O)[C@@H]4[C@@H]12 (stereo not given in full)	-0.95	0.276 (inactive)	-0.226	-0.148	0.978	0.568	0.688	-1.02	-1.03	-1.59
COCCCNC(=O)[C@@]1(CCC(=O)OC(C)(C)C)N=C(c2ccc(OCCCO)cc2)O[C@H]1c1ccccc1CN=[N+]=[N-]	0.642	-0.371 (inactive)	0.433	0.0716	0.577	3.34	1.53	1.26	-0.105	0.8
O=C1C2C=CC(C(O)c3ccc(F)cc3)N(Nc3ccccc3)C2C(=O)N1c1ccccc1 (stereo not given)	0.843	0.121 (inactive)	0.189	0.0449	0.734	2.88	-0.364	0.654	-0.527	-0.398
CC(C)Cc1ccc(CN2CC[C@@H](NS(=O)(=O)c3ccccc3)C2)cc1	-0.623	0.119 (inactive)	-0.187	-0.173	-0.114	0.48	0.0054	0.532	0.449	-0.36
C=C[C@H](COC(C)=O)N(Cc1ccc(OC(C)=O)c(OC)c1)S(=O)(=O)c1ccc(Br)cc1	0.777	0.365 (inactive)	0.223	0.272	0.512	0.987	0.509	0.988	0.771	1.04
